# Source: PubChem BioAssay AID1376 (SRMLSC, 2008)
# Several values for one entry are separate records, joined by “and”; a condition that tells them apart may be missing. Equal entries are not always repeated. The campaign covered roughly 220,000 compounds. About 530 (0.24%) were called active. The sample holds actives, similar compounds and a random draw of the others, so the mix is not that of the screen. Cut-off read from the data, not from the text of the source: active = inhibition above about 13%; inconclusive = no clear call, values can overlap the other calls; inactive = below that. Entries with a potency or affinity are not part of this list.
# Target: Bifunctional protein GlmU (Mycobacterium tuberculosis (strain ATCC 25618 / H37Rv)) (UniProt P9WMN3)
# Experiment: inhibition of mycobacterial GlmU enzyme – biochemical, glucosamine-1-phosphate acetyltransferase (AID 1376);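 note: 0% = complete reaction with vehicle and 100% = reaction without substrate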
# Settings: M. tuberculosis GlmU acetyltransferase enzyme assay; hits give high values;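 tested at 30 µM in the primary screen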
# Bifunctional protein GlmU (Mycobacterium tuberculosis (strain ATCC 25618 / H37Rv)), sequence (P9WMN3 whole entry, looked up): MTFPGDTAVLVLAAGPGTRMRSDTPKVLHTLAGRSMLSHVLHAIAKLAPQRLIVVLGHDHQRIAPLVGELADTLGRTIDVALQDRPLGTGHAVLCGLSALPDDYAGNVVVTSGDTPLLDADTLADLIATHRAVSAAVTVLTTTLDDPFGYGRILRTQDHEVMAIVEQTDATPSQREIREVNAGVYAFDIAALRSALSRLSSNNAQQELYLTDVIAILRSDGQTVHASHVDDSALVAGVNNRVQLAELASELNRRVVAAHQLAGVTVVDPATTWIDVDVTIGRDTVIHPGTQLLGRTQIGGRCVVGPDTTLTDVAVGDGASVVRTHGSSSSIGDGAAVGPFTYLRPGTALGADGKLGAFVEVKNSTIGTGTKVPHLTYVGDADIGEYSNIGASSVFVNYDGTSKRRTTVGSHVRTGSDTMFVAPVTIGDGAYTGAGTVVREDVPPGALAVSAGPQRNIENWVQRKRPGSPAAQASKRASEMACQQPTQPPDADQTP
row,SMILES,inhibition
1,CC1CC(=S)Nc2ccccc2N1C(=O)Nc1ccccc1 (stereo not drawn),1.98% (inactive)
2,COC(=O)CC1C(=O)NCCN1C(=O)CSc1nnnn1-c1ccc(OC)cc1 (stereo not drawn),-2.52% (inactive)
3,CCS(=O)(=O)N1Cc2ccccc2CC1C(=O)Nc1nc(C)cs1 (stereo not drawn),-3.38% (inactive)
4,O=C(O)c1ccc2c(c1)C(=O)/C(=C\c1ccco1)C2=O,17.2% (active)
5,O=C(Nc1ccccc1F)C1CCN(C(=O)Cc2ccccc2)CC1,15% (active)
6,Cc1nc(NC(=O)CCCC(=O)Nc2nc(C)c(C)s2)sc1C,13.9% (active)
7,O=C(Nc1ccc(SC(F)F)cc1)c1ccc(F)cc1,2.04% (inactive)
8,CC(C)(C)N1CC(C(=O)O)CC1=O (stereo not drawn),6.47% (inactive)
9,Cc1[nH]n(C2=NCCS2)c(=O)c1N=Nc1cccc(C(F)(F)F)c1,-0.55% (inactive)
10,O=C(Nc1ccccc1Br)C1CCN(C(=O)Cc2ccccc2)CC1,-6.58% (inactive)
11,CCOC(=O)C1=C(N)OC2=C(C(=O)CCC2)C12C(=O)N(C)c1ccccc12 (stereo not drawn),2.06% (inactive)
12,CCOc1cc(/C=C2/C(=O)ON=C2C)ccc1OCc1ccccc1F,-0.49% (inactive)
13,Cc1nn(-c2ccccc2)c(Cl)c1/C=N/Nc1ccc(Cl)c(C(=O)O)c1,-0.65% (inactive)
14,O=C(NCc1ccc(F)cc1)C1CCCN(c2nc3ccsc3c(=O)s2)C1 (stereo not drawn),2.37% (inactive)
15,Cc1ccccc1C(=O)N1CCN(c2ccc(NC(=O)c3ccc4c(c3)OCO4)cc2)CC1,-4.66% (inactive)
16,COC(=O)c1ccc(OCCOc2ccccc2)cc1,14.7% (active)
17,CC(C)CCNC(=O)CCCOc1cc(=O)n(C)c2ccccc12,4.37% (inactive)
18,O=[N+]([O-])c1cccc(-c2csc(CS(=O)(=O)Cc3ccco3)n2)c1,1.82% (inactive)
19,COc1ccc(C2C(C(C)=O)=C(O)C(=O)N2c2cccnc2)c(OC)c1 (stereo not drawn),12.9% (active)
20,Cc1nc2c(c(=O)[nH]1)C(c1ccccc1Cl)c1c(c3ccccc3oc1=O)O2 (stereo not drawn),2.13% (inactive)
21,N#C/C(=C/c1cccn1-c1cccc(C(=O)O)c1)c1ccc(Cl)cc1,7.87% (inactive)
22,CCN(CC)c1ccc(/C=N/N=C(c2ccccc2)c2ccccc2)c(O)c1,6.73% (inactive)
23,O=C1CCCC(O)=C1N=Nc1ccc2c(c1)OCO2,1.81% (inactive)
24,CCn1cc(CNCc2cn[nH]c2-c2cc3ccccc3o2)cn1,1.28% (inactive)

row,SMILES,inhibition
1,Cc1cc(C)c(NC(=O)COC(=O)c2cccc3c2C(=O)c2ccccc2C3=O)c(C)c1,3.23% (inactive)
2,OCCNc1nc(Nc2ccccc2Cl)nc(N2CCCC2)n1,2.46% (inactive)
3,COc1ccc(CNC(=O)COC(=O)c2c[nH]c(=O)[nH]c2=O)cc1OC,-0.09% (inactive)
4,Cc1cc(N)n(-c2ccc3ccccc3c2)n1,0.94% (inactive)
5,CCNc1nc(N2CCCCC2)nc(-n2nnc(C(=O)OCC)c2C)n1,13.5% (active)
6,COc1ccccc1OCC(O)Cn1c(Br)nc2c1c(=O)[nH]c(=O)n2C (stereo not drawn),13.5% (active)
7,CC(NC(=O)c1ccco1)C1COc2ccccc2O1 (stereo not drawn),1.62% (inactive)
8,O=c1[nH]c2ccccc2nc1NCCN1CCOCC1,-0.64% (inactive)
9,CCn1c2ccccc2c2cc(/C=N/n3cnnc3)ccc21,6.56% (inactive)
10,COc1cc2c(C#N)c(N3CCCCC3)nc(N)c2c(N)n1,-2.38% (inactive)
11,COc1ccc(/C=N/NC(=O)c2ccc(Cl)c(S(N)(=O)=O)c2)cc1OCC(N)=O,2.57% (inactive)
12,O=C(NCc1ccco1)c1cccc(-c2nnc(-c3ccccc3)o2)c1,-0.42% (inactive)
13,FC(F)(F)c1ccccc1NC(=S)N/N=C1\CC2CC=CC12 (stereo not drawn),-4.32% (inactive)
14,Nc1nc(=S)c2ncn(C3OC(CO)C(O)C3O)c2[nH]1 (stereo not drawn),20.9% (active)
15,Cc1ccc(Oc2ccc(OCC(=O)OC3CCS(=O)(=O)C3)cc2)cc1 (stereo not drawn),-1.4% (inactive)
16,O=C(CN1CCC(NC(=O)Cc2ccccc2)CC1)Nc1cccc2ccccc12,4.11% (inactive)
17,Cn1c(=O)[nH]c(=O)c2c1nc(SCCO)n2CC(O)COc1ccccc1 (stereo not drawn),0.72% (inactive)
18,O=[N+]([O-])c1ccc2c(c1)C(N1CCOCC1)/C(=C/COc1ccc(Cl)cc1Cl)O2 (stereo not drawn),-0.92% (inactive)
19,O=C(Cn1nc(-c2ccccc2)c2ccccc2c1=O)Nc1cccc(O)c1,3.9% (inactive)
20,Cc1cccc(-n2c(=O)[nH]c3c(C(N)=O)nc(C(C)C)nc32)c1,0.14% (inactive)
21,CCOC(=O)N1CCC(N(CCN(C)C)C(=S)Nc2ccccc2Cl)CC1,0.75% (inactive)
22,O=C1NC(=O)N(c2cccc(Cl)c2)C(=O)/C1=C\c1ccc(Sc2nc3ccccc3[nH]2)o1,22.4% (inactive)
23,N=C1/C(=C/c2cccn2CCOc2ccccc2)C(=O)N=C2SC=C(c3ccccc3)N12,2.69% (inactive)
24,O=C(O)CSc1nc2ccccc2s1,-6.75% (inactive) and -0.54% (inactive)

row,SMILES,inhibition
1,O=[N+]([O-])c1ccc(N2CCN(CCO)CC2)c2ncccc12,-1.16% (inactive)
2,Clc1ccc(Cn2cnc3ccccc32)cc1,-0.58% (inactive)
3,COc1cccc(/C=N/n2c(-c3ccco3)nc3ccccc3c2=O)c1,12.8% (active)
4,COC(=O)C1(CO)NC(c2cccs2)C2C(=O)N(c3ccccc3)C(=O)C21 (stereo not drawn),-2.08% (inactive)
5,CC1=CC(C)(C)N(C)C(=O)N1c1ccc(Cl)cc1,-0.04% (inactive)
6,COc1cc(/C=C2/SC(=Nc3ccc(O)cc3)NC2=O)cc(OC)c1O,7% (inactive)
7,Cc1c(Cl)cccc1NS(=O)(=O)c1ccc2c(c1)C1C=CCC1C(c1ccc(C(=O)O)cc1)N2 (stereo not drawn),23.6% (active)
8,CCn1c(SCC(=O)c2ccc(Cl)cc2)nnc1-c1cccs1,-2.46% (inactive)
9,CCOC(=O)c1oc2nc(CC(C)C)c3c(c2c1N)CCCC3,2.38% (inactive)
10,Cc1csc(SC(C)C(=O)Nc2ccc(S(=O)(=O)N3CCCC3)cc2)n1 (stereo not drawn),-1.61% (inactive)
11,COc1ccc(C(=O)OCC(=O)Nc2cc(S(=O)(=O)N3CCOCC3)ccc2N2CCCC2)cc1,0.15% (inactive)
12,CCc1c(C)sc(NC(=O)c2ccco2)c1C(=O)N1CCOCC1,13.4% (active)
13,Cc1[nH]oc(=O)c1N=Nc1c(Cl)cccc1Cl,1.64% (inactive)
14,O=CC(Br)P(=O)(N1CCOCC1)N1CCOCC1 (stereo not drawn),13.9% (active)
15,CC(C)S(=O)(=O)C1=NSC2=NC(=O)/C(=C\c3ccc(-c4ccccc4)o3)C(=N)N21,4.83% (inactive)
16,CN(C)CCCOC(=O)c1cc2ccccc2o1,-2.64% (inactive)
17,COc1ccc(C)cc1-n1nnnc1SCC(=O)Nc1cc(C)on1,4.65% (inactive)
18,Cc1sc(NC(=O)c2ccco2)nc1-c1ccc2c(c1)CC(C)N2C(=O)C1CC1 (stereo not drawn),3.65% (inactive)
19,O=C(CCC(=O)c1ccc(Oc2ccccc2)cc1)Nc1cccc(Cl)c1,3.77% (inactive)
20,O=C(O)c1cc(O)c2c(c1)C(=O)c1cccc(O)c1C2=O,0.69% (inactive)
21,CCN(C(=O)c1cc2c(=O)[nH]c3ccc(C)cc3c2s1)c1cccc(C)c1,0.79% (inactive)
22,Cn1c(SCC(=O)N/N=C/C=C/c2ccco2)nc2ccccc21,13% (active)
23,Cc1cc(C(=O)Nc2ccc(C)c(S(=O)(=O)N3CCOCC3)c2)c(C)o1,-1.51% (inactive)
24,Cc1cc(Br)ccc1SCC(=O)OCC(=O)Nc1ncc(C(F)(F)F)cc1Cl,1.65% (inactive)

row,SMILES,inhibition
1,CC(C)C(OC(=O)c1ccco1)C(=O)NC1CCCCC1 (stereo not drawn),1.45% (inactive)
2,Cc1[nH]c(=O)[nH]c(=O)c1/C=N/NC(=O)[C@@H](NC(=O)OC(C)(C)C)C(C)C,-0.37% (inactive)
3,COc1cc(C(=O)N2CCN=C2c2ccccc2)cc(OC)c1OC,-4.46% (inactive)
4,CC(C)(C)N1C(=O)c2ccccc2NC(=O)N1Cc1ccccc1,-6.09% (inactive)
5,Cc1nnc(SCC(=O)N(C)CC(=O)Nc2ccc(F)cc2)n1Cc1ccccc1,-4.08% (inactive)
6,Cc1nn(-c2ccccc2)c(=S)c2ccccc12,-0.11% (inactive)
7,Cc1ccc(NC(=O)NCc2c(C)nn(C)c2C)cc1Cl,2.69% (inactive)
8,Cc1ccc2c(C(=O)CN3CCCC3)c(C)[nH]c2c1,-5.2% (inactive)
9,O=C(NCC(c1cccnc1)N1CCN(c2ccccc2F)CC1)OCc1ccccc1 (stereo not drawn),-3.82% (inactive)
10,O=C1N[C@@H](Cc2ccccc2)C(=O)N2[C@@H]1C[C@@]1(Br)c3ccccc3N(S(=O)(=O)c3ccccc3)[C@@H]21,3.3% (inactive)
11,O=C(N/N=C/c1ccc(-c2ccc([N+](=O)[O-])cc2)o1)c1cccnc1,7.58% (inactive)
12,O=C(CN1C(=O)CCC1=O)NNc1ccc2ccccc2c1,-8.95% (inactive)
13,Cc1cc(NC(=O)CSc2nc(-c3ccccc3)c(C#N)c(=O)[nH]2)no1,8.24% (inactive)
14,N#Cc1c2c(c(NCCN3CCOCC3)n3c1nc1ccccc13)CCCC2,6.82% (inactive)
15,Cc1c(Cl)c([N+](=O)[O-])nn1CCCC(=O)Nc1cccc(Cl)c1Cl,-3.35% (inactive)
16,CCCc1ccc(C(=O)NC(=O)c2ccccc2O)cc1,2.73% (inactive)
17,C/C(=N\NC(=O)c1cccc(C)c1)c1cccc(NC(=O)c2ccco2)c1,21.3% (active)
18,N#CC(C#N)=Cc1cccn1-c1ccc(S(N)(=O)=O)cc1,-1.86% (inactive)
19,O=C(CSc1nc2ccccc2o1)N1CCN(S(=O)(=O)c2ccc3ccccc3c2)CC1,-1.93% (inactive)
20,N#C/C(=C\c1ccc(Sc2ccccc2)o1)c1nc2ccccc2[nH]1,-4.05% (inactive)
21,COc1cccc(C(=O)Nc2cc(C(F)(F)F)ccc2Cl)c1,-5.67% (inactive)
